Reference: PubChem BioAssay (NCI)
About 83,000 compounds went through this panel and 20% of them were active in at least one assay; those are over-represented in the sample as a whole.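 Growth was measured after 48 h exposure to one concentration of compound in 96-well plates. Values under 10 count as active.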 Values without a mark were called inactive. Calls of active or inactive are those of the source.

Columns and labels:
Experiment in all cases: NCI-60 one-dose screen, 48 h (100 = growth as untreated, 0 = no growth, -100 = all killed)
Conditions in all cases: 10 µM unless noted
[1] = system: SK-MEL-2 melanoma
[2] = system: EKVX NSCLC
[3] = system: SN12C renal
[4] = system: UO-31 renal
[5] = system: TK-10 renal
[6] = system: ACHN renal
[7] = system: CAKI-1 renal
[8] = system: A498 renal
[9] = system: CCRF-CEM leukemia
[10] = system: MOLT-4 leukemia
[11] = system: SR leukemia
[12] = system: RPMI-8226 leukemia
[13] = system: OVCAR-8 ovarian
[14] = system: OVCAR-5 ovarian
[15] = system: OVCAR-4 ovarian
[16] = system: SK-OV-3 ovarian
[17] = system: IGROV1 ovarian
[18] = system: OVCAR-3 ovarian
[19] = system: HS 578T breast
[20] = system: NCI/ADR-RES ovarian

SMILES: O=C(CCCCCCN1CC(=O)N2[C@H](c3ccc(Br)cc3)c3[nH]c4ccccc4c3C[C@@H]2C1=O)NO
- growth [1]: 60.3%
- growth [2]: 56.7%
- growth [3]: 56.6%
- growth [4]: 58.8%
- growth [5]: 40.6%
- growth [6]: 72.3%
- growth [7]: 51.5%
- growth [8]: 67.4%
- growth [9]: 21%
- growth [10]: 5.86% (active)
- growth [11]: 24%
- growth [12]: 18%
- growth [13]: 41.2%
- growth [14]: 40.5%
- growth [15]: 67.5%
- growth [16]: 49.5%
- growth [17]: 23.9%
- growth [18]: 41.5%
- growth [19]: 53%
- growth [20]: 89.6%

SMILES: CN(Cc1cnc2nc(N)nc(N)c2n1)c1ccc(C(=O)NC(CCC(=O)O)C(=O)O)cc1Br (stereo not given)
- growth [1]: 67.4%
- growth [2]: 67.6%
- growth [3]: 26%
- growth [4]: 38.8%
- growth [5]: 50.4%
- growth [6]: 15.8%
- growth [7]: 19%
- growth [8]: 76.4%
- growth [9]: 37.9%
- growth [10]: 30.5%
- growth [11]: 34.1%
- growth [12]: 54.3%
- growth [13]: 45.5%
- growth [14]: 27.7%
- growth [15]: 75%
- growth [16]: 45.3%
- growth [17]: 40.9%
- growth [18]: 53.8%
- growth [19]: 96.7%
- growth [20]: 38.4%

SMILES: Cc1n[nH]c2ccc(Br)cc2c1=O
- growth [1]: 99.4%
- growth [2]: 110%
- growth [3]: 106%
- growth [4]: 75.8%
- growth [5]: 104%
- growth [6]: 100%
- growth [7]: 103%
- growth [8]: 83.7%
- growth [9]: 89.2%
- growth [10]: 92.8%
- growth [11]: 100%
- growth [12]: 98.1%
- growth [13]: 110%
- growth [14]: 102%
- growth [15]: 125%
- growth [16]: 98.6%
- growth [17]: 99.6%
- growth [18]: 109%
- growth [19]: 101%
- growth [20]: 110%

SMILES: CCSc1oc(C)nc1[P+](c1ccccc1)(c1ccccc1)c1ccccc1
- growth [1]: 50%
- growth [2]: 25.9%
- growth [3]: 27.7%
- growth [4]: 82.3%
- growth [5]: 48.1%
- growth [6]: 83.4%
- growth [7]: 70.6%
- growth [8]: 19.3%
- growth [9]: 37.7%
- growth [10]: 38.4%
- growth [11]: 36.2%
- growth [12]: 5.08% (active)
- growth [13]: 21.5%
- growth [14]: 69.2%
- growth [15]: 38.2%
- growth [16]: 28%
- growth [17]: 30.3%
- growth [18]: 15.8%
- growth [19]: 56.3%
- growth [20]: 97.8%

SMILES: CCCCNC(=O)Oc1ccc(/C(=C(/C)Cc2ccc(OC)cc2)c2ccc(OCCN3CCCCC3)cc2)cc1
- growth [1]: 113%
- growth [2]: 76.3%
- growth [3]: 73.9%
- growth [4]: 51%
- growth [5]: 84.4%
- growth [6]: 91.3%
- growth [7]: 83.6%
- growth [8]: 96.3%
- growth [9]: 42.8%
- growth [10]: 33.6%
- growth [11]: -40.5% (active)
- growth [12]: 32.3%
- growth [13]: 84.7%
- growth [14]: 84.5%
- growth [15]: 69.3%
- growth [16]: 95.5%
- growth [17]: 84.5%
- growth [18]: 77.1%
- growth [19]: 72.9%
- growth [20]: 81.9%

SMILES: COc1ccc(Oc2nc(Nc3ccc(N4CCOCC4)cc3)ncc2NC(=O)Nc2cc(OC)cc(OC)c2)cc1
- growth [1]: 17.8%
- growth [2]: 73.1%
- growth [3]: -12.7% (active)
- growth [4]: 47.8%
- growth [5]: 28.4%
- growth [6]: 17.4%
- growth [7]: 16.3%
- growth [8]: 9.34% (active)
- growth [9]: 65%
- growth [10]: 36.8%
- growth [11]: 50.7%
- growth [12]: 54.3%
- growth [13]: 18.4%
- growth [14]: 60.9%
- growth [15]: 54.5%
- growth [16]: 57.4%
- growth [17]: 37.8%
- growth [18]: 18.3%
- growth [19]: 36.2%
- growth [20]: 80.8%

SMILES: CCn1cc(CNc2ccc(C(=O)Nc3cc4cc(OC)c(OC)cc4c(C)n3)cc2)cn1
- growth [1]: 38.7%
- growth [2]: 60.5%
- growth [3]: 79.3%
- growth [4]: 19.8%
- growth [5]: 52.7%
- growth [6]: 60.8%
- growth [7]: 69%
- growth [8]: 73.8%
- growth [9]: 17.5%
- growth [10]: 35.2%
- growth [11]: 12.2%
- growth [12]: 34.7%
- growth [13]: 28%
- growth [14]: 93.1%
- growth [15]: 46.5%
- growth [16]: 56.8%
- growth [17]: 73%
- growth [18]: 54.8%
- growth [19]: 70.3%
- growth [20]: 35.5%

SMILES: O=C(/C=C/c1ccc(Oc2ccc(Br)cc2)cc1)c1ccc(Br)cc1
- growth [1]: 96.5%
- growth [2]: 103%
- growth [3]: 97.2%
- growth [4]: 78.8%
- growth [5]: 95.2%
- growth [6]: 102%
- growth [7]: 93.5%
- growth [8]: 73.6%
- growth [9]: 91.9%
- growth [10]: 90.5%
- growth [11]: 85.7%
- growth [12]: 83.5%
- growth [13]: 94.7%
- growth [14]: 110%
- growth [15]: 95%
- growth [16]: 108%
- growth [17]: 99%
- growth [18]: 102%
- growth [19]: 102%
- growth [20]: 98.1%

SMILES: CC[N+]1(CC)CC[N+]2(CCCC(C)CC2)CC1 (stereo not given)
- growth [1]: 110%
- growth [2]: 100%
- growth [3]: 96.4%
- growth [4]: 94.7%
- growth [5]: 104%
- growth [6]: 104%
- growth [7]: 101%
- growth [8]: 95.8%
- growth [9]: 107%
- growth [10]: 105%
- growth [11]: 106%
- growth [12]: 99.9%
- growth [13]: 105%
- growth [14]: 94.8%
- growth [15]: 111%
- growth [16]: 104%
- growth [17]: 95.6%
- growth [18]: 111%
- growth [19]: 107%
- growth [20]: 111%

SMILES: CNC(=O)c1cc(Oc2cccc3nc(NC(=O)Nc4cc(C(F)(F)F)ccc4Cl)ccc23)ccn1
- growth [1]: 119%
- growth [2]: 99.5%
- growth [3]: 93.5%
- growth [4]: 105%
- growth [5]: 111%
- growth [6]: 101%
- growth [7]: 85.8%
- growth [8]: 109%
- growth [9]: 80.8%
- growth [10]: 89.5%
- growth [11]: 48.2%
- growth [12]: 78.8%
- growth [13]: 78%
- growth [14]: 98.7%
- growth [15]: -10.5% (active)
- growth [16]: 115%
- growth [17]: 108%
- growth [18]: 95.4%
- growth [19]: 76.4%
- growth [20]: 93.8%

SMILES: COc1ccc(/C=C(/c2ccccc2)[N+](=O)[O-])c(OC)c1
- growth [1]: -6.4% (active)
- growth [2]: 36.2%
- growth [3]: -20.5% (active)
- growth [4]: -97.6% (active)
- growth [5]: -26% (active)
- growth [6]: -72.4% (active)
- growth [7]: -25.5% (active)
- growth [8]: 51.5%
- growth [9]: 7.93% (active)
- growth [10]: 6.93% (active)
- growth [11]: 6.7% (active)
- growth [12]: 1.5% (active)
- growth [13]: 15.8%
- growth [14]: -9.82% (active)
- growth [15]: 14.4%
- growth [16]: 42.7%
- growth [17]: -35.9% (active)
- growth [18]: -80.6% (active)
- growth [19]: 46.1%
- growth [20]: -4.93% (active)

SMILES: c1ccc(CCNc2c3ccccc3nc3ccccc23)cc1
- growth [1]: 86.3%
- growth [2]: 36.3%
- growth [3]: 33.1%
- growth [4]: 24.2%
- growth [5]: 53.2%
- growth [6]: 21.6%
- growth [7]: 30.3%
- growth [8]: -5.19% (active)
- growth [9]: 53.3%
- growth [10]: 24.6%
- growth [11]: 20.9%
- growth [12]: 19.5%
- growth [13]: 38.3%
- growth [14]: 53.4%
- growth [15]: 35%
- growth [16]: 62.6%
- growth [17]: 28%
- growth [18]: 71%
- growth [19]: 73.3%
- growth [20]: 33.5%

SMILES: COC(=O)C(Cc1ccccc1)NC(=O)c1ccc(NC(=O)c2[nH]c(C)c(Cl)c2Cl)c(OC(C)C)c1 (stereo not given)
- growth [1]: 105%
- growth [2]: 101%
- growth [3]: 16%
- growth [4]: 94.8%
- growth [5]: 53.5%
- growth [6]: 40.3%
- growth [7]: 90%
- growth [8]: 86.8%
- growth [9]: 73.2%
- growth [10]: 84.9%
- growth [11]: 17.4%
- growth [12]: 57.9%
- growth [13]: -29.8% (active)
- growth [14]: 93.2%
- growth [15]: 39.7%
- growth [16]: 99.1%
- growth [17]: 83.1%
- growth [18]: 12.9%
- growth [19]: 62.1%
- growth [20]: 31.4%
